Source: PubChem BioAssay (Tox21)
Inconclusive results are not listed. Entries that show only a call come without a potency. The source made the active and inactive calls. Unless noted, the call rests on the fitted dose curve; in most records, active means well fitted curve in the direction sought with a large enough effect in the repeat runs; inconclusive means weak or mixed curves; inactive means no such curve, though single readings can be large; an effect the other way counts as inactive or inconclusive.

Experiments:
[1] = qHTS assay to identify aromatase inhibitors - cell viability counter screen (AID 743084);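 further: cells stimulated with testosterone during compound exposure; nearly all actives have a fitted effect of over 55% in size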; further: potency means the concentration at half of the fitted maximal effect
[2] = qHTS assay to identify small molecule that activate the aryl hydrocarbon receptor (AhR) signaling pathway - cell viability counter screen (AID 743086); further: nearly all actives have a fitted effect of over 45% in size; further: potency means the concentration at half of the fitted maximal effect
In short: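 HepG2-AhR-luc (HG2L7.5c1) cells, 4000/well, were preincubated 5 h at 37C, exposed to compound in qHTS format for 24 hr at 37C, then given CellTiter-Fluor for 30 min; viability was read as fluorescence in the reporter wells.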

[3] = biological target: Peroxisome proliferator-activated receptor gamma (Homo sapiens) (UniProt P37231); experiment: qHTS assay to identify small molecule agonists of the peroxisome proliferator-activated receptor gamma (PPARg) signaling pathway (AID 743094; active means well fitted activation curve with a large enough effect in the signal ratio in the repeat runs, not every such curve was filed as active; the % refers to the signal ratio)
In short: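 Agonism was assessed in a beta-lactamase reporter system, HEK293H cells with a stably integrated UAS-bla construct under PPARg control; the 17 h treatment at 37C preceded a 1 h room-temperature FRET substrate read.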

[4] = qHTS assay for small molecule agonists of the antioxidant response element (ARE) signaling pathway - cell viability counter screen (AID 743203; calls by dose curve; further: nearly all actives have a fitted effect of over 55% in size)
In short: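 ATP content via CellTiter-Glo luminescence served as the viability measure. Cells: ARE-bla HepG2, 2,000 per well. Exposure: 16 hrs, 37C/5% CO2.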

[5] = qHTS assay for small molecule activators of the heat shock response signaling pathway - cell viability counter screen (AID 743209); further: nearly all actives have a fitted effect of over 50% in size; further: potency means the concentration at half of the fitted maximal effect
In short: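 Compounds dissolved in DMSO were added to overnight-plated HSE-bla HeLa cells and left 5 h at 37 C. Cell viability was quantified by luminescence using CellTiter-Glo.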

[6] = qHTS assay for small molecule activators of the heat shock response signaling pathway (AID 743210; active means well fitted activation curve with a large enough effect in the signal ratio in the repeat runs, with a control signal flat, not every such curve was filed as active; the % refers to the signal ratio;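 further: HeLa cells with beta-lactamase reporter driven by heat shock elements; series mostly up to about 63 µM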)
In short: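 Activation of heat shock element-controlled beta-lactamase expression is measured in HeLa cells by LiveBLAzer FRET fluorescence, with compound exposure lasting 5 h at 37 C and substrate loading 2.5 h at room temperature.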

[7] = qHTS assay for small molecule agonists of the antioxidant response element (ARE) signaling pathway (AID 743202; active means well fitted activation curve with a large enough effect in the signal ratio in the repeat runs, not every such curve was filed as active; the % refers to the signal ratio; further: potency means the concentration at half of the fitted maximal effect)
In short: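 Steps: seed ARE-bla HepG2 cells (2,000/well); incubate 5 h at 37 C; add compounds by pin tool; incubate 16 h at 37 C; add FRET substrate; read fluorescence after 2 h at RT.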

[8] = qHTS assay to identify small molecule antagonists of the peroxisome proliferator-activated receptor gamma (PPARg) signaling pathway - cell viability counter screen (AID 743194); further: nearly all actives have a fitted effect of over 55% in size; further: potency means the concentration at half of the fitted maximal effect
In short: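 PPARg-UAS-bla HEK293H cells were plated, rested 5 h at 37 C, then treated with compounds plus rosiglitazone (50 nM final) for 17 h at 37 C; viability was then read by CellTiter-Glo luminescence after 30 min at room temperature.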

[9] = biological target: Aryl hydrocarbon receptor (Homo sapiens) (UniProt P35869); experiment: qHTS assay to identify small molecule that activate the aryl hydrocarbon receptor (AhR) signaling pathway (AID 743085); further: nearly all actives have a fitted effect of over 15% in size; further: potency means the concentration at half of the fitted maximal effect;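 on activation: HG2L7.5c1 human HepG2 liver cells with stably integrated DRE-driven firefly reporter; series mostly up to about 70 µM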
In short: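 Reporter assay in engineered HepG2 line HG2L7.5c1, whose plasmid carries twenty dioxin responsive elements upstream of firefly luciferase. Treatment lasted 24 h at 37C; ONE-Glo luminescence gauged induction.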

[10] = biological target: Peroxisome proliferator-activated receptor gamma (Homo sapiens) (UniProt P37231); experiment: qHTS assay to identify small molecule antagonists of the peroxisome proliferator-activated receptor gamma (PPARg) signaling pathway (AID 743191; calls by dose curve; further: nearly all actives have a fitted effect of over 30% in size; further: potency means the concentration at half of the fitted maximal effect)
In short: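 GeneBLAzer PPARg UAS-bla HEK293H cells carrying a UAS-driven beta-lactamase reporter were plated at 3000 cells/well, preincubated 5 h at 37C, then given compound for 17 h at 37C; LiveBLAzer B/G FRET substrate was read after 1 h at room temperature.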

Aryl hydrocarbon receptor (Homo sapiens), sequence (P35869 whole entry, looked up): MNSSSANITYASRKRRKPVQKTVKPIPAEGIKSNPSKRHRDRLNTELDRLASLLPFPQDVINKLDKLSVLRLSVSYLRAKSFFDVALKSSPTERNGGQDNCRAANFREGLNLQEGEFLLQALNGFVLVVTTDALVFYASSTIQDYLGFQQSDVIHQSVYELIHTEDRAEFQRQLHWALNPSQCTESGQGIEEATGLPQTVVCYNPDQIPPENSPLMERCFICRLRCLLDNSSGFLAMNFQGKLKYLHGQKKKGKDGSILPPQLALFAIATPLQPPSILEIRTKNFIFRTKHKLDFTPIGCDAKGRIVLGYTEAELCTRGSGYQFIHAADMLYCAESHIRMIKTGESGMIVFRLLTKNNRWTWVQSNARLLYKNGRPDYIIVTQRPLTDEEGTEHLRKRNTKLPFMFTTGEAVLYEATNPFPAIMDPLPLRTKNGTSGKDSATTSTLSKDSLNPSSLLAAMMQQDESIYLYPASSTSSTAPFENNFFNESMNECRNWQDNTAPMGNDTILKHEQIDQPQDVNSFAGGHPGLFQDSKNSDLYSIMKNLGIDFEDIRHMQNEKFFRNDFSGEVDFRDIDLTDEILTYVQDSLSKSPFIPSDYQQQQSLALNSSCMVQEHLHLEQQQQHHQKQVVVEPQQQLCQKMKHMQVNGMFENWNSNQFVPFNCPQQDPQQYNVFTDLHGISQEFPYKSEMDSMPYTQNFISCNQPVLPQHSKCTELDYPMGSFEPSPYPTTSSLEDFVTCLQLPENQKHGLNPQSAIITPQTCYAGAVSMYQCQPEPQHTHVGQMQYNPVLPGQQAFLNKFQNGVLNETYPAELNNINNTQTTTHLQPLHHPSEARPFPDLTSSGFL
Peroxisome proliferator-activated receptor gamma (Homo sapiens), sequence (P37231 whole entry, looked up): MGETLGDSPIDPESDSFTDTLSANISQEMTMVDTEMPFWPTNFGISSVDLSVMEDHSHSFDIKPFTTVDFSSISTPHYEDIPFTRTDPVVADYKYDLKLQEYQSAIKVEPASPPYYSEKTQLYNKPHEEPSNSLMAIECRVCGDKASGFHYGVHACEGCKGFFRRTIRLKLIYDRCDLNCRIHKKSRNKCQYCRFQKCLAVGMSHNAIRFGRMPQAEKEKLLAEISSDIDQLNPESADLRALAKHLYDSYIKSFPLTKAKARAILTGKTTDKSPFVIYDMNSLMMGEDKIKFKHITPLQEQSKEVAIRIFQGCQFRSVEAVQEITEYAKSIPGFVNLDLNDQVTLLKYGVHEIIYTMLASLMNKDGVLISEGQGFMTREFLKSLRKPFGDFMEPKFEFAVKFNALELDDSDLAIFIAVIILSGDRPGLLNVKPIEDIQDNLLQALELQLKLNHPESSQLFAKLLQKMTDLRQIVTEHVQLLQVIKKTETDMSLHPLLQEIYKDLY

Compound | Potency [1] | Potency [2] | Potency [3] | Potency [4] | Potency [5] | Potency [6] | Potency [7] | Potency [8] | Potency [9] | Potency [10]
O=C=Nc1cccc(C(F)(F)F)c1 | inactive | inactive | inactive | inactive | inactive | inactive |  |  |  | 
CCCCC(CC)COP(=O)(O)O (configuration not stated) | inactive | inactive |  |  | inactive | inactive |  |  |  | 
O=c1c(O)c(-c2ccc(O)cc2)oc2cc(O)cc(O)c12 | inactive | inactive |  | inactive | inactive | inactive | inactive |  |  | 
C[C@]1(Cn2ccnn2)[C@H](C(=O)O)N2C(=O)C[C@H]2S1(=O)=O | inactive | inactive |  | inactive | inactive | inactive |  | inactive |  | 
O=C1NC(=O)c2cc([N+](=O)[O-])ccc21 |  | inactive | inactive | inactive | inactive | inactive |  | inactive | inactive | 
c1ccc2sc(SN(C3CCCCC3)C3CCCCC3)nc2c1 | inactive | inactive | inactive |  | inactive | inactive | 30.3 µM (active) |  |  | 
O=[N+]([O-])c1ccc(O/N=C/c2cc(Br)c(O)c(Br)c2)c([N+](=O)[O-])c1 | inactive | inactive | inactive |  | inactive |  | 8.59 µM (active) |  |  | 19.4 µM (active)
C[C@@H](O)[C@H]1C(=O)N2C(C(=O)O)=C([C@H]3CCCO3)S[C@H]12 | inactive | inactive | inactive | inactive | inactive |  |  | inactive |  | inactive
CC[C@]1(O)C[C@H]2CN(CCc3c([nH]c4ccccc34)[C@@](C(=O)OC)(c3cc4c(cc3OC)N(C=O)[C@H]3[C@@](O)(C(=O)OC)[C@H](OC(C)=O)[C@]5(CC)C=CCN6CC[C@]43[C@@H]65)C2)C1 |  | inactive |  |  | inactive | inactive |  | inactive | inactive | inactive
Nc1nnc(-c2ccc([N+](=O)[O-])o2)o1 | 61.1 µM (active) | 54.5 µM (active) | inactive |  | inactive | inactive |  |  |  | inactive
O=C(OCC(O)CO)c1ccccc1Nc1ccnc2cc(Cl)ccc12 (configuration not stated) | inactive | inactive | inactive |  |  |  | 11.9 µM (active) | inactive |  | 
Cc1c(C)c2c(c(C)c1OC(=O)CCC(=O)OCCO)CC[C@@](C)(CCC[C@H](C)CCC[C@H](C)CCCC(C)C)O2 |  | inactive |  | inactive | inactive | inactive |  | 33.5 µM (active) | inactive | 15 µM (active)
O=C(O)c1cccc(-c2noc(-c3ccccc3F)n2)c1 | inactive | inactive |  |  | inactive | inactive |  |  |  | 
O=C1c2ccccc2C(=O)C1(O)O |  | inactive | inactive |  | inactive |  | inactive | inactive | 61.4 µM (active) | inactive
CCOc1ccc(Cc2nccc3cc(OCC)c(OCC)cc23)cc1OCC | inactive | inactive | inactive |  | inactive | inactive |  | inactive |  | 
Cc1[nH]cnc1CN1CCc2c(c3ccccc3n2C)C1=O | inactive | inactive | inactive | inactive | inactive | inactive | inactive | inactive |  | 
C=CC(=O)OCC1CC2CC1C1CCC(COC(=O)C=C)C21 (configuration not stated) | inactive | inactive | inactive | inactive |  |  |  |  |  | 
Oc1cccc(O)c1O | inactive | inactive | inactive | inactive | inactive | inactive | inactive | inactive |  | inactive
CCCCN1CCCC1C(=O)Nc1c(C)cc(C)cc1C (configuration not stated) | inactive | inactive |  | inactive | inactive |  | inactive |  |  | 
O=c1cc(-c2ccccc2)oc2ccc3ccccc3c12 | inactive | inactive |  |  | 24.5 µM (active) |  |  | 19.5 µM (active) |  | inactive
C=C/C(C)=C/C/C=C(\C)CCC=C(C)C |  | inactive |  |  |  |  | 54.5 µM (active) | inactive | inactive | 
CC(=O)OCC(=O)NCCCOc1cccc(CN2CCCCC2)c1 | inactive | inactive | inactive | inactive | inactive | inactive | inactive | inactive |  | 
Cc1cc(C)c(N)cc1C | inactive | inactive | inactive | inactive | inactive | inactive | inactive | inactive |  | 
O=C1c2ccccc2C(=O)C1c1nc2ccccc2c(Br)c1O |  | inactive | inactive | inactive | inactive | inactive | 1.54 µM (active) |  | 9.69 µM (active) | inactive
CC(=O)OCCN(CCOC(C)=O)c1ccc(N=Nc2ccc([N+](=O)[O-])cc2C#N)cc1 | 27.3 µM (active) | inactive | inactive | inactive | inactive | inactive |  | inactive |  | inactive
N#[N+]c1ccc2c(S(=O)(=O)[O-])cccc2c1O |  |  | inactive | inactive | inactive | inactive | inactive | inactive | inactive | 
COc1ccc(OC(=O)N(CC(=O)O)Cc2ccc(OCCc3nc(-c4ccccc4)oc3C)cc2)cc1 |  |  |  | inactive | inactive | inactive |  | inactive |  | 
